Consider seven molecules from PubChem BioAssay (NCI).

The panel holds about 83,000 compounds, 20% with a hit somewhere; the sample as a whole holds those more often.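 Single-dose data. Exposure time 48 hours. Values below 10 considered active.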 Values without a mark were called inactive. Calls of active or inactive are those of the source.

Some test systems named below: NCI-H23 lung; NCI-H226 lung; NCI-H322M lung; HOP-62 NSCLC; NCI-H460 lung; HOP-92 NSCLC; NCI-H522 lung; A549/ATCC NSCLC; 786-0 renal; COLO 205 colon; DU-145 prostate; K-562 leukemia; MALME-3M melanoma; MDA-MB-231 breast; RXF 393 renal; SF-268 CNS; SF-295 CNS; SF-539 CNS; UACC-257 melanoma; M14 melanoma.
Holding throughout (experiment): NCI-60 one-dose screen, 48 h (100 = growth as untreated, 0 = no growth, -100 = all killed)
Holding throughout (settings): 10 µM unless noted

`Cn1cc(-c2csc(-c3cn(CCNC(=O)OC(C)(C)C)c4ccc(F)cc34)n2)c2cccnc21`: the growth is 57% with NCI-H23 lung; 50.8% in the assay with NCI-H226 lung; 83.9% in the assay with NCI-H322M lung; 65.7% in the assay with HOP-62 NSCLC; 85.9% with NCI-H460 lung; 49.2% in the assay on HOP-92 NSCLC. Also, the growth was 44.3% in the assay on NCI-H522 lung; 63.1% with A549/ATCC NSCLC; 88.1% in the assay with 786-0 renal; 67.5% in the assay on COLO 205 colon; 94.2% with DU-145 prostate; 56.4% in the assay on K-562 leukemia. Besides, the growth in the assay with MALME-3M melanoma was 83.2%; in the assay on MDA-MB-231 breast, 78.4%; in the assay on RXF 393 renal it was 105%; in the assay on SF-268 CNS, 81.4%; with SF-295 CNS, 86.2%; with SF-539 CNS, 81.7%. Besides, the growth with UACC-257 melanoma is 94.2%; with M14 melanoma, 52.3%.
On to `O=C1/C(=C\C(Cl)=C/c2ccc([N+](=O)[O-])cc2)SC(=S)N1CCc1ccc(O)cc1`, for which the growth in the assay on NCI-H23 lung is -57.9% (active); in the assay with NCI-H226 lung it was -63.3% (active); with NCI-H322M lung it was 2.21% (active); with HOP-62 NSCLC it was 12.9%; in the assay on NCI-H460 lung, 0.441% (active); with HOP-92 NSCLC, -3.03% (active). Further, the growth with NCI-H522 lung was 0.0131% (active); with A549/ATCC NSCLC it was 3.64% (active); in the assay on 786-0 renal, -46.4% (active); with COLO 205 colon, -43.8% (active); in the assay with DU-145 prostate, 5.69% (active); in the assay with K-562 leukemia it was 6.62% (active). In addition, the growth was -64.5% (active) with MALME-3M melanoma; 6.88% (active) with MDA-MB-231 breast; -72.5% (active) in the assay on RXF 393 renal; 9.96% (active) in the assay with SF-268 CNS; -31.4% (active) with SF-295 CNS; -75.4% (active) in the assay on SF-539 CNS. Further, the growth is 4.06% (active) with UACC-257 melanoma and -27.5% (active) in the assay with M14 melanoma.
With `C=C(C)[C@@H]1CC[C@]2(C(=O)N3CCCNCC3)CC[C@]3(C)[C@H](CC[C@@H]4[C@@]5(C)CCC(=O)C(C)(C)[C@@H]5CC[C@]43C)[C@@H]12`, the growth with NCI-H23 lung is 98.4%; in the assay on NCI-H226 lung, 90.7%; in the assay on NCI-H322M lung, 102%; in the assay with HOP-62 NSCLC it was 92.9%; in the assay with NCI-H460 lung, 97.7%; in the assay with HOP-92 NSCLC, 48.4%. The growth in the assay with NCI-H522 lung is 101%; in the assay with A549/ATCC NSCLC it was 86.2%; in the assay with 786-0 renal, 94.9%; in the assay on COLO 205 colon, 101%; with DU-145 prostate it was 93.6%; in the assay on K-562 leukemia, 78.4%. In addition, the growth in the assay with MALME-3M melanoma is 99.3%; in the assay with MDA-MB-231 breast it was 88.7%; in the assay with RXF 393 renal, 81.9%; with SF-268 CNS, 84.9%; in the assay on SF-295 CNS, 104%; in the assay with SF-539 CNS, 99.9%. Besides, the growth with UACC-257 melanoma is 98.4%; in the assay on M14 melanoma, 100%.
For the molecule `Cn1c(/C(C#N)=C/c2ccc3ccccc3c2)cc2ccccc21`, the growth is 19.4% in the assay with NCI-H23 lung; 40.5% in the assay on NCI-H226 lung; 48.9% in the assay on NCI-H322M lung; 38.2% in the assay with HOP-62 NSCLC; 6.27% (active) with NCI-H460 lung; 64.8% in the assay on HOP-92 NSCLC. Moreover, the growth in the assay on NCI-H522 lung is 27.1%; with A549/ATCC NSCLC, 29.8%; in the assay on 786-0 renal, 34.1%; in the assay with COLO 205 colon it was 2.87% (active); in the assay with DU-145 prostate, 14.9%; with K-562 leukemia it was 13.9%. The growth in the assay with MALME-3M melanoma is 46.5%; in the assay on MDA-MB-231 breast, 5.53% (active); in the assay with RXF 393 renal it was 41.1%; in the assay with SF-268 CNS it was 42.9%; with SF-295 CNS, 3.45% (active); in the assay on SF-539 CNS, 3.9% (active). Also, the growth in the assay with UACC-257 melanoma was 84.8%; with M14 melanoma it was 5.87% (active).
Regarding `COc1ccc(C2(Cl)c3ccccc3N(c3ccccc3)c3ccccc32)cc1`, the growth with NCI-H23 lung is -14.8% (active); in the assay with NCI-H226 lung it was -27.8% (active); in the assay with NCI-H322M lung it was 9.96% (active); in the assay on HOP-62 NSCLC, 8.43% (active); in the assay on NCI-H460 lung, -55.2% (active); in the assay on HOP-92 NSCLC, -14.7% (active). For the same molecule, the growth is -3.22% (active) in the assay on NCI-H522 lung; 9.18% (active) with A549/ATCC NSCLC; -48.8% (active) in the assay on 786-0 renal; -42.8% (active) in the assay with COLO 205 colon; 16.8% with DU-145 prostate; 8.99% (active) in the assay on K-562 leukemia. Further, the growth was -57% (active) in the assay on MALME-3M melanoma; -23.8% (active) with MDA-MB-231 breast; -28.4% (active) with RXF 393 renal; 15.4% with SF-268 CNS; -36.6% (active) in the assay on SF-295 CNS; -20.3% (active) with SF-539 CNS. The values for the growth in the assay with UACC-257 melanoma and in the assay on M14 melanoma were -41.5% (active) and -55.1% (active), respectively.
On to `Cc1cc(N2CCCCC2)nc(N(CCNc2ccnc3cc(Cl)ccc23)Cc2ccco2)n1`, for which the growth was 9.31% (active) with NCI-H23 lung; 80.1% in the assay with NCI-H226 lung; 68.9% in the assay with NCI-H322M lung; 24.3% with HOP-62 NSCLC; 8.11% (active) in the assay with NCI-H460 lung; 52% in the assay with HOP-92 NSCLC. The growth with NCI-H522 lung was 19.1%; in the assay on A549/ATCC NSCLC, 36.6%; in the assay on 786-0 renal, 23.4%; in the assay on COLO 205 colon, -13.7% (active); in the assay with DU-145 prostate, 46.4%; with K-562 leukemia, 2.04% (active). The growth with MALME-3M melanoma was 40.2%; with MDA-MB-231 breast, 32.9%; in the assay on RXF 393 renal it was 33.3%; in the assay with SF-268 CNS, 60.7%; in the assay on SF-295 CNS it was 48.7%; with SF-539 CNS, 30.7%. The growth in the assay on UACC-257 melanoma is 88%; in the assay with M14 melanoma it was 9.4% (active).
As to `C[C@@H]1CCCCCCCCC[C@H](O)C(=O)C[C@@H](SC[C@@H](O)C(=O)O)C(=O)O1`, the growth in the assay with NCI-H23 lung was 96.5%; with NCI-H226 lung, 102%; in the assay with NCI-H322M lung, 116%; in the assay on HOP-62 NSCLC, 97.5%; with NCI-H460 lung, 108%; with HOP-92 NSCLC, 90.8%. For the same molecule, the growth in the assay with NCI-H522 lung was 66.4%; in the assay on A549/ATCC NSCLC it was 85.8%; in the assay with 786-0 renal, 85.7%; in the assay with COLO 205 colon, 117%; with DU-145 prostate, 95.2%; in the assay on K-562 leukemia it was 15.5%. Moreover, the growth was 94.7% with MALME-3M melanoma; 96% with MDA-MB-231 breast; 112% with RXF 393 renal; 98% in the assay with SF-268 CNS; 104% with SF-295 CNS; 97.8% in the assay on SF-539 CNS. The growth was 83.4% in the assay on UACC-257 melanoma and 87% with M14 melanoma.
